Measured values: PubChem BioAssay (NCI)
This is part of a sample that, as a whole, favours compounds with a hit. Of some 79,000 tested, about 15% had one in any assay. Active and inactive are the calls of the source. Rule as the data show it: active = growth inhibition above about 70%; inactive = the rest.

Assays:
[1] = NCI Yeast Anticancer Drug Screen. Data for the rad52 strain (AID 147);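 also: 0% = growth of vehicle-treated control cultures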; settings: S. cerevisiae rad52 mutant growth inhibition, active compounds read high
Outline: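 Read-out: growth inhibition versus vehicle-treated controls. Cells were a DNA repair-deficient yeast strain treated with compounds.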

[2] = NCI Yeast Anticancer Drug Screen. Data for the wt1 strain (AID 149);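 also: 0% = growth of vehicle-treated wt1 cultures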; settings: S. cerevisiae wt1 strain (SPY 50644) growth inhibition, active compounds read high
Outline: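 Growth inhibition read against vehicle controls after compound exposure of the wt1 yeast strain.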

[3] = NCI Yeast Anticancer Drug Screen. Data for the rad50EPP+ strain (AID 151);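 also: 0% = growth of vehicle-treated control cultures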; settings: S. cerevisiae rad50 mutant strain, active compounds read high
Outline: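 Growth inhibition read against vehicle controls in rad50EPP+ yeast, a strain altered in DNA damage repair, after compound exposure.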

[4] = NCI Yeast Anticancer Drug Screen. Data for the mgt1 strain (AID 153); settings: S. cerevisiae mgt1 mutant growth inhibition, active compounds read high
Outline: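 mgt1 yeast grown with test compound; read-out is growth inhibition versus vehicle-treated cultures.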

[5] = NCI Yeast Anticancer Drug Screen. Data for the rad50 strain (AID 155);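 also: 0% = growth of vehicle-only cultures of the same strain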; settings: S. cerevisiae rad50 strain growth inhibition, active compounds read high
Outline: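 Readout: growth inhibition relative to vehicle-treated cultures. Compound exposure was carried out in a genetically defined yeast strain deficient in DNA damage repair.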

[6] = NCI Yeast Anticancer Drug Screen. Data for the mec2-1 strain (AID 157); settings: S. cerevisiae mec2-1 strain, active compounds read high
Outline: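 Yeast mec2-1 mutant treated with compound. Readout: growth inhibition vs vehicle controls.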

[7] = NCI Yeast Anticancer Drug Screen. Data for the rad14 strain (AID 159);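 also: 0% = growth of vehicle-treated control cultures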; settings: S. cerevisiae rad14 strain growth inhibition, active compounds read high
Outline: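 Growth inhibition vs vehicle controls; genetically altered yeast strain (DNA damage repair defect) treated with test compounds.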

[8] = NCI Yeast Anticancer Drug Screen. Data for the sgs1 mgt1 strain (AID 161);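 also: 0% = growth of cultures given vehicle only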; settings: S. cerevisiae sgs1 mgt1 strain, active compounds read high
Outline: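 Mutant yeast exposed to compound; growth scored against vehicle-only wells.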

[9] = NCI Yeast Anticancer Drug Screen. Data for the CLN2oe strain (AID 163);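 also: 0% = growth of vehicle-only control cultures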; settings: S. cerevisiae CLN2oe strain, active compounds read high
Outline: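 Read-out: yeast growth inhibition, expressed relative to vehicle-only controls. The strain bears an engineered cell-cycle alteration.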

[10] = NCI Yeast Anticancer Drug Screen. Data for the cln2 rad14 strain (AID 165);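 also: 0% = growth equal to vehicle treated cultures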; settings: S. cerevisiae cln2 rad14 strain, active compounds read high
Outline: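 cln2 rad14 yeast strain; compound exposure; growth inhibition read vs vehicle controls.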

[11] = NCI Yeast Anticancer Drug Screen. Data for the bub3 strain (AID 167); settings: S. cerevisiae bub3 mutant strain, active compounds read high
Outline: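 Readout: yeast growth inhibition, expressed relative to vehicle-only wells. The test organism is a mutant strain from a panel with lesions in DNA repair or checkpoint genes.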

[12] = NCI Yeast Anticancer Drug Screen. Data for the wt2 strain (AID 169);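 also: 0% = growth of vehicle-treated yeast cultures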; settings: S. cerevisiae wt2 strain growth inhibition, active compounds read high
Outline: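 Read-out: growth inhibition versus vehicle-treated control cultures after compound exposure of the yeast strain.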

[13] = NCI Yeast Anticancer Drug Screen. Data for the mlh1 strain (AID 171);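 also: 0% = growth of vehicle-treated control cultures of the same strain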; settings: S. cerevisiae mlh1 strain growth inhibition, active compounds read high
Outline: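 Read-out: growth inhibition versus vehicle controls. Strain: engineered yeast with a defined DNA repair or cell cycle defect, compound-treated.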

[14] = NCI Yeast Anticancer Drug Screen. Data for the sgs1 strain (AID 173);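 also: 0% = growth of vehicle-only control cultures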; settings: S. cerevisiae sgs1 mutant, active compounds read high
Outline: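 Read-out: yeast growth inhibition relative to vehicle controls, following compound exposure of a strain with a defined DNA repair/cell cycle alteration.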

[15] = NCI Yeast Anticancer Drug Screen. Data for the mlh1 rad18 strain (AID 175); settings: S. cerevisiae mlh1 rad18 strain growth inhibition, active compounds read high
Outline: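 Yeast w/ defined DNA-repair lesions; compound exposure; growth vs vehicle controls → % inhibition.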

[16] = NCI Yeast Anticancer Drug Screen. Data for the rad18 strain (AID 177); settings: S. cerevisiae rad18 mutant growth inhibition, active compounds read high
Outline: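 Readout: growth inhibition vs vehicle controls. Cells: genetically altered yeast strain, DNA repair defect.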

[17] = at 5.0 µM (retest, dose inferred, filed as 0.5)
[18] = at 50.0 µM (retest, dose inferred, filed as 5.0)

Measured: growth inhibition

c1ccc(Cc2cc(-c3ccccc3)n[nH]2)cc1
active: [5]; at 50.0 µM 97% | [6]; at 50.0 µM 97% | [8]; at 50.0 µM 89.8% | [10]; at 50.0 µM 70.4% | [11]; at 50.0 µM 93.8% | [11]; at 100.0 µM 80% | [15]; at 50.0 µM 96.8%
inactive: [1]; at 1.2 µM -7% | [1]; at 3.7 µM -5% | [1]; at 11.0 µM -12% | [1]; at 33.0 µM 0% | [1]; at 100.0 µM 59% | [2]; at 1.2 µM -6% | [2]; at 3.7 µM -10% | [2]; at 11.0 µM -15% | [2]; at 33.0 µM -16% | [2]; at 100.0 µM 44% | [3]; at 1.2 µM -3% | [3]; at 3.7 µM 1% | [3]; at 11.0 µM 5% | [3]; at 33.0 µM 22% | [3]; at 100.0 µM 58% | [4]; at 1.2 µM -4% | [4]; at 3.7 µM -8% | [4]; at 11.0 µM -11% | [4]; at 33.0 µM 8% | [4]; at 100.0 µM 50% | [5]; at 1.2 µM -10% | [5]; at 3.7 µM -19% | [5]; [17] -136% | [5]; at 11.0 µM 7% | [5]; at 33.0 µM 5% | [5]; [18] 31% | [5]; at 100.0 µM 60% | [6]; at 1.2 µM 2% | [6]; at 3.7 µM -4% | [6]; [17] -51% | [6]; at 11.0 µM -23% | [6]; at 33.0 µM -11% | [6]; [18] -13% | [6]; at 100.0 µM 43% | [7]; at 1.2 µM -3% | [7]; at 3.7 µM -4% | [7]; at 11.0 µM -7% | [7]; at 33.0 µM 6% | [7]; at 100.0 µM 58% | [8]; [17] -64% | [8]; [18] 46% | [9]; at 1.2 µM -8% | [9]; at 3.7 µM -8% | [9]; at 11.0 µM -14% | [9]; at 33.0 µM 0% | [9]; at 100.0 µM 55% | [10]; [17] -72% | [10]; [18] -13% | [11]; at 1.2 µM -15% | [11]; at 3.7 µM -5% | [11]; [17] -59% | [11]; at 11.0 µM 9% | [11]; at 33.0 µM 37% | [11]; [18] 62% | [12]; at 1.2 µM -3% | [12]; at 3.7 µM -4% | [12]; at 11.0 µM -7% | [12]; at 33.0 µM 10% | [12]; at 100.0 µM 52% | [13]; at 1.2 µM 4% | [13]; at 3.7 µM -12% | [13]; at 11.0 µM -11% | [13]; at 33.0 µM 5% | [13]; at 100.0 µM 55% | [14]; at 1.2 µM -3% | [14]; at 3.7 µM -11% | [14]; at 11.0 µM -5% | [14]; at 33.0 µM 27% | [14]; at 100.0 µM 69% | [15]; [17] -125% | [15]; [18] 9% | [16]; at 1.2 µM -5% | [16]; at 3.7 µM -4% | [16]; at 11.0 µM -1% | [16]; at 33.0 µM 19% | [16]; at 100.0 µM 61%
